Compounds with a hit are over-represented: about 5.2% of the library has one in this group of screens.
IDH1 R132H inh = qHTS for Inhibitors of mutant isocitrate dehydrogenase 1 (IDH1): qHTS; Isocitrate dehydrogenase [NADP] cytoplasmic (Homo sapiens), O75874; IDH1-R132H enzyme, NADPH consumption, diaphorase/resazurin fluorescence; Potency, µM (doses to about 76.6 µM), for inactives: top-dose activity change, negative = inhibition, actives largely listed as inhibitors; 0.093% of 390,000 active; AID 602179, 2012; also: nearly all actives have a fitted effect of over 65% in size
Target sequence (O75874 whole entry R132H, stated change not applied): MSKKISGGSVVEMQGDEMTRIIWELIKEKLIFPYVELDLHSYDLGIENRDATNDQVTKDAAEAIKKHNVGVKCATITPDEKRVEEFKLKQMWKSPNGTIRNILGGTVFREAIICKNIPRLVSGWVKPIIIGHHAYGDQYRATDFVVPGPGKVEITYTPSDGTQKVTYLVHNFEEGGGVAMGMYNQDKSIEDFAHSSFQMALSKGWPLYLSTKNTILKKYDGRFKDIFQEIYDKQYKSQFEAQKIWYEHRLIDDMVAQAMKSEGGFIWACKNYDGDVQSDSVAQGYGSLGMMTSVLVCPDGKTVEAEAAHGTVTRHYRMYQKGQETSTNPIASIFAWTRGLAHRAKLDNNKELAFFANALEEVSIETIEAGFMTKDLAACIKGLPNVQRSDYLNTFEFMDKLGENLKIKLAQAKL
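IDH1-R132H (0.5 ug/mL dispensed) in pH 7.5 Tris buffer was preincubated 30 min with compound, then given a substrate mix of 0.016 mM NADPH and 2 mM alpha-KG for 80 min at room temperature; remaining NADPH was read by diaphorase/resazurin fluorescence.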
VDR inh = Inhibitors of the vitamin D receptor (VDR): qHTS; 0.93% of 400,000 active; Potency, µM, without a hit: max response, negative = inhibition, most hits filed as inhibitors; VDR-SRC2-3 peptide fluorescence polarization, 2 h; Vitamin D3 receptor (Homo sapiens), P11473; AID 504847, 2011
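Fluorescence polarization assay of small-molecule disruption of VDR binding to coregulator peptide SRC2-3. Compounds and controls pin-transferred, then read after 2 h incubation at ambient room temperature.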
Sfp PPTase inh = qHTS Assay for Inhibitors of Bacillus subtilis Sfp phosphopantetheinyl transferase (PPTase). 4'-phosphopantetheinyl transferase ffp (Bacillus subtilis), Q9F4F7. Biochemical Sfp PPTase activity, qHTS. Potency, µM, without a hit: largest response in the series, negative = inhibition, hits mostly inhibitors. 3.5% of 310,000 active. AID 1490, 2009;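 also: the enzyme is Sfp with the accession as filed and its product quenches rhodamine fluorescence; 0% = enzyme reaction without inhibitor and -100% = no enzyme wells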
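Reaction rates are the 30-min fluorescence difference (ex 525, em 598 nm) in wells containing 15 nM Sfp, 5 uM rhodamine-CoA and 12.5 uM BHQ-2-YbbR at pH 7.6 with 10 mM MgCl2.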
TrxR1 substrate = qHTS Assay for Substrates of Mammalian Selenoprotein Thioredoxin Reductase 1 (TrxR1): qHTS | 0.01% of 390,000 active | Potency, µM (highest dose often 114 µM), for inactives: at the top dose activity change, negative = substrate turnover | purified TrxR1 substrate turnover, NADPH consumption readout | AID 588456, 2011; also: nearly all actives have a fitted effect of over 50% in size
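Rat TrxR1, dispensed at 90 nM, was prereduced with 400 uM NADPH (final) for 5 min at ~22 deg C, then incubated with compound 15 min before 400 uM selenite. A first-read NADPH fluorescence drop versus no-compound background flagged substrates.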
PLK1 PBD inh = qHTS for Inhibitors of PLK1-PDB (polo-like kinase 1 - polo-box domain): Primary Screen; Plk1 PBD binding of FITC phosphopeptide, fluorescence polarization; AID 720504, 2013; Serine/threonine-protein kinase PLK1 (Homo sapiens), P53350; Potency, µM, for the others: max response, negative = inhibition, most hits filed as inhibitors; 2.8% of 360,000 active; also: series mostly up to about 57 µM; nearly all actives have a fitted effect of over 65% in size
TrxR1 inh = qHTS Assay for Inhibitors of Mammalian Selenoprotein Thioredoxin Reductase 1 (TrxR1): qHTS. Thioredoxin reductase 1, cytoplasmic (Rattus norvegicus), O89049. recombinant rTrxR1, NADPH fluorescence consumption, selenite substrate. Potency, µM (top dose mostly 114 µM), for the others: at the top dose activity change, negative = inhibition, actives largely listed as inhibitors. 1% of 390,000 active. AID 588453, 2011; also: nearly all actives have a fitted effect of over 65% in size
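Rat TrxR1 (90 nM in the dispensed reagent) was pre-reduced with 400 uM NADPH for 5 min at room temperature, then incubated with compound for 15 min. After 400 uM selenite was added, NADPH fluorescence (Ex 340/Em 450 nm) was followed for 8 min.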
* = called active by the depositor; u = inconclusive; x = no result shown; ! = not active in a repeat; [ ] = another dose, or the depositor's remark. Calls follow the shape of the dose curve; as a rule, active = well fitted curve in the direction sought with a large enough effect; inconclusive = small, poorly fitted or top-dose-only effect, or another doubt; inactive = no such curve, though single readings can be large; an effect the other way counts as inactive or inconclusive. Unless noted, % is scaled to controls: 0 for no effect and ±100 for the full control effect; potency is read from the fitted curve at half-maximal effect.

SMILES	IDH1 R132H inh	VDR inh	Sfp PPTase inh	TrxR1 substrate	PLK1 PBD inh	TrxR1 inh
COCCNC(=S)NN(c1ccccc1)c1ccccc1	-1%	-13%	u	-2%	27µM*	10%[57.1 µM]
CCn1nnnc1SCC(=O)c1cccc(OC)c1	2%	-14%	-7%	-6%	u	17%[57.1 µM]
C=CCn1c(SCC(C)=O)nc2scc(-c3ccco3)c2c1=O	-6%	79µM*	7.1µM*	4%	u	u
COc1cc2nc(C#N)nc(N)c2cc1OC	x	x	x	8%	x	13%
COc1cc(Br)c(CN2CCCN(C)CC2)cc1OC	2%	-13%	-2%	1%	-8%	20%
O=C(NNC(=S)NCc1ccco1)c1ccccc1Br	-10%	-13%	17%	-6%	-1%	-26%
CC1CC=CC2C1C(=O)N(Cc1ccccc1)C2c1ccc(Br)cc1F (configuration not stated)	x	-26%	-13%	-13%	x	-16%
CCOC(=S)N/C(=N\S(C)(=O)=O)c1ccccc1	-10%	-24%	20µM*	-2%	17µM*	21%
COc1ccc(OCC(=O)Nc2ccc(-c3nc4cc(C)cc(C)c4o3)cc2)cc1	14%	-3%	x	6%	x	19%
OCCOC1CCCc2oc(-c3ccccc3)c(C#CC3(O)CCCCC3)c21 (configuration not stated)	x	x	x	x	-19%	x
CCOc1ccc2nc(NC(=O)c3nc(SCc4ccccc4C)ncc3Cl)sc2c1	16%	21%	x	3%	x	15%
O=C(NC1CCS(=O)(=O)C1)Oc1ccccc1 (configuration not stated)	1%	-16%	6%	-11%	27µM*	6%[57.1 µM]
CN(CCOc1ccccc1)CC(=O)Nc1ccc(Cl)cc1[N+](=O)[O-]	4%	-26%	50µM*	4%[57.1 µM]	2%	-30%
Cc1ccc(CNC(=O)CSc2ccc(-c3ccco3)nn2)cc1	3%	-1%	-11%	-12%	-6%	u
COc1cc2cc(CN(Cc3nnnn3Cc3ccccc3)CC3CCCO3)c(=O)[nH]c2cc1OC (configuration not stated)	9%	0%	56µM*	23%[57.1 µM]	-2%	-4%[57.1 µM]
Cc1ccc2nc(N3C(=O)C(O)=C(C(=O)c4ccc(C)o4)C3c3ccco3)sc2c1 (configuration not stated)	-7%	u	x	-6%	u	u
S=c1[nH]nc(Cc2cccc3ccccc23)o1	5%	-1%	12%	1%	-12%	0%
Cc1ccc(S(=O)(=O)N2CCC(C)CC2)c([N+](=O)[O-])c1	9%	-7%	6%	-1%[57.1 µM]	24µM*	19%[57.1 µM]
CCN(CC)C(=S)SSC(=S)N(CC)CC	3%	x	3.5µM*!	-5%[57.1 µM]	0.84µM*	u
CCN(CC)S(=O)(=O)c1ccc(-c2cn3cc(Cl)ccc3n2)cc1	9%	-21%	14%	5%	12µM*	12%
Cc1c(CCOC(=O)c2cc([N+](=O)[O-])cc([N+](=O)[O-])c2)sc[n+]1CC(=O)c1ccccc1	-6%	-15%	-21%	1%	4%	79µM*
C/C(=N\NC(=O)c1nnn(-c2nonc2N)c1-c1ccc2c(c1)OCO2)c1ccc(C)cc1	-3%	6%	15%	9%	-4%	7%
O=C(N/N=C/c1ccc2c(c1)OCO2)c1cc(-c2ccc(F)cc2)nc2ccccc12	1%	-11%	45µM*	11%	-6%	4%
O=C(/C(=C/c1ccccc1)n1cncn1)c1ccc(Cl)cc1Cl	-17%	20µM*	-12%	-1%	19µM*	u
CCOC(=O)c1sc(NC(=O)Nc2ccccc2)cc1C	12%	12%	35µM*	2%	-7%	10%
SMILES	IDH1 R132H inh	VDR inh	Sfp PPTase inh	TrxR1 substrate	PLK1 PBD inh	TrxR1 inh
CC1CCN(S(=O)(=O)c2cc(C(=O)N3CCN(c4cccc(Cl)c4)CC3)n(C)c2)CC1	-5%	-8%	x	1%[57.1 µM]	x	17%[57.1 µM]
CC(=O)c1cc(-c2ccccc2)n(CC(=O)N2CCC(N3CCCCC3)CC2)c1C	2%	19%	4%	-1%	-1%	-2%
COc1cc2c(cc1NC(=O)CSc1ccccn1)oc1ccccc12	-5%	-1%	45µM*	-6%	-9%	2%
C=CCC1NS(=O)(=O)OCC1NC(=O)OCC(Cl)(Cl)Cl (configuration not stated)	-11%	-8%	19%	3%[57.1 µM]	-5%	10%[57.1 µM]
O=C(CSc1nc(-c2ccc(F)cc2)nc2c1Cc1ccccc1O2)Nc1ccc(C(=O)O)cc1	-5%	-14%	-21%	6%	15µM*	15%
CSc1nc(=S)cc(C)[nH]1	5%	50µM*	35µM*	-6%	15µM*	-13%
Cc1ccc(NC(=O)c2nc(S(=O)(=O)Cc3ccccc3C)ncc2Cl)cc1C	4%	u	-16%	1%	27µM*	32µM*
O=[N+]([O-])c1cc(F)c2cccnc2c1O	6%	-22%	u	-15%	u	45µM*
CCOc1ccc(N2C(=O)CC(Sc3nc(C)cc(C)n3)C2=O)cc1 (configuration not stated)	6%	-9%	7%	12%	-11%	19%
CC(=O)c1cccc(OCc2cc(C(=O)N3C[C@@H](C)O[C@@H](C)C3)no2)c1	-6%	-9%	3%	6%	u	10µM*

Screening results (PubChem BioAssay)
